# The OligoGym collection
# Molecular target: TSC22D2
# Experiment: pooled miR-30 sensor sort-seq; sequence = guide strand
# Conditions: shRNA
# Further: reference of the scale not given here.
row,Sequence,sensor-assay potency score (higher = more potent)
1,TTAACAGTGCATTTTCTCGTTC,-0.691
2,TAGTATCGTCGACTTGCCCGAC,-0.774
3,TAGTATTCCATACACGTCCATC,-1.07
4,TAAAACTTCCACTTCTTCTCTT,0.683
5,TCTTCTAGTATCGTCGACTTGC,0.0712
6,TATTCCATACACGTCCATCGGC,-0.556
7,TAGCTGTGACACAGCAGTCAAG,-1.48
8,TTCTCTTACTGCATACATCAAA,-0.826
9,TTTAACAGTGCATTTTCTCGTT,0.0173
10,AAAACTTCCACTTCTTCTCTTA,0.265
11,TTTTCTTCTAGTATCGTCGACT,-0.0154
12,TCAACAGGAATAGCTATGCTGA,-0.503

# Molecular target: TSC22D3
# Experiment: as above
# Conditions: shRNA
row,Sequence,sensor-assay potency score (higher = more potent)
1,TTGTTGTCTATGGCCACCACGC,-1.5
2,TTGTCTATGGCCACCACGCTGG,-0.721
3,TAGCTGGGAGTTCTTCTCCACC,-1.58
4,TCTCTCACAGCATACATCAGAT,-0.863
5,TTGTCGGTATTGAGGTTCTCAA,-1.48
6,ATGGTCTGGTCGATGTTGCGGT,-0.997
7,TCGTTGATCAGGTAGCAGGGGT,-0.312
8,TCGATCTTGTTGTCTATGGCCA,-0.64
9,TATGCTGTTGAGCTTGTCGGTA,-0.561
10,TTCTTCATAGGAACAGTCGTTG,-0.524
11,TTCTTCTCCACCAGCTCTCGGA,-1.12
12,TAGGACATCTCTTGGCACCAGC,-0.981
13,TGTTCTCACGCTCTAGCTGGGA,-0.875
14,TTCGATCTTGTTGTCTATGGCC,0.125
15,ATGCTGTTGAGCTTGTCGGTAT,-1.17
16,TTCTTCACCAGATCCATGGCCT,0.0668
17,TTATGCTGTTGAGCTTGTCGGT,-0.79
18,TTGAGCTTGTCGGTATTGAGGT,-0.00573
